Publication PMC8222333, “AsCas12a ultra nuclease facilitates the rapid generation of therapeutic cell medicines”
Substitutions are numbered along the chain they refer to.

B1: CGCG (dsDNA)
DNA 1: GCTATCTAGTGCTCAGTACGCACTGCGCGAGGAAACTTCTGGCAGGACCAGGTCATGAGATCGGAAGAGCACACGTCTGAACTCCAGTCA
DNA 2: TGACTGGAGTTCAGACGTGTGCTCTTCCGATCTCATGACCTGGTCCTGCCAGAAGTTTCCTCGCGCAGTGCGTACTGAGCACTAGATAGC
RNA: AAUUUCUACUCUUGUAGAUAGGAAACUUCUGGCAGGACC
B2: GAAG (dsDNA)
DNA 1: B1 DNA 1 with C26G, G27A, C28A
DNA 2: B1 DNA 2 with G63T, C64T, G65C
RNA: B1 RNA
B3: GAAT (dsDNA)
DNA 1: B1 DNA 1 with C26G, G27A, C28A, G29T
DNA 2: B1 DNA 2 with C62A, G63T, C64T, G65C
RNA: B1 RNA
B4: GACT (dsDNA)
DNA 1: B1 DNA 1 with C26G, G27A, G29T
DNA 2: B1 DNA 2 with C62A, C64T, G65C
RNA: B1 RNA
B5: CGCT (dsDNA)
DNA 1: B1 DNA 1 with G29T
DNA 2: B1 DNA 2 with C62A
RNA: B1 RNA
B6: GACC (dsDNA)
DNA 1: B1 DNA 1 with C26G, G27A, G29C
DNA 2: B1 DNA 2 with C62G, C64T, G65C
RNA: B1 RNA
B7: CGGT (dsDNA)
DNA 1: B1 DNA 1 with C28G, G29T
DNA 2: B1 DNA 2 with C62A, G63C
RNA: B1 RNA
B8: GAAA (dsDNA)
DNA 1: B1 DNA 1 with C26G, G27A, C28A, G29A
DNA 2: B1 DNA 2 with C62T, G63T, C64T, G65C
RNA: B1 RNA
B9: GAAC (dsDNA)
DNA 1: B1 DNA 1 with C26G, G27A, C28A, G29C
DNA 2: B1 DNA 2 with C62G, G63T, C64T, G65C
RNA: B1 RNA
B10: CTCG (dsDNA)
DNA 1: B1 DNA 1 with G27T
DNA 2: B1 DNA 2 with C64A
RNA: B1 RNA
B11: CGGC (dsDNA)
DNA 1: B1 DNA 1 with C28G, G29C
DNA 2: B1 DNA 2 with C62G, G63C
RNA: B1 RNA
B12: GACA (dsDNA)
DNA 1: B1 DNA 1 with C26G, G27A, G29A
DNA 2: B1 DNA 2 with C62T, C64T, G65C
RNA: B1 RNA
B13: CTGC (dsDNA)
DNA 1: B1 DNA 1 with G27T, C28G, G29C
DNA 2: B1 DNA 2 with C62G, G63C, C64A
RNA: B1 RNA
B14: CTGG (dsDNA)
DNA 1: B1 DNA 1 with G27T, C28G
DNA 2: B1 DNA 2 with G63C, C64A
RNA: B1 RNA
B15: GACG (dsDNA)
DNA 1: B1 DNA 1 with C26G, G27A
DNA 2: B1 DNA 2 with C64T, G65C
RNA: B1 RNA
B16: CGGA (dsDNA)
DNA 1: B1 DNA 1 with C28G, G29A
DNA 2: B1 DNA 2 with C62T, G63C
RNA: B1 RNA
B17: CTAC (dsDNA)
DNA 1: B1 DNA 1 with G27T, C28A, G29C
DNA 2: B1 DNA 2 with C62G, G63T, C64A
RNA: B1 RNA

target: dAsCas12a S542R (Acidaminococcus sp., UniProt U2UMQ6 1-1307, S542R;D908A;E993A;D1235A); test: Spec-seq (native PAGE EMSA with sequencing of bound and unbound); 25 mM Tris-HCl pH 7.4, 150 mM KCl, 5 mM MgCl2, 10% glycerol, 1 mM DTT, 40 ng/uL salmon sperm DNA; 400 nM Cas12a, 480 nM crRNA, 50 nM library, 37 C 1 h; native PAGE at room temperature; high values mean tight binding; details: protein: recombinant
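Further: relative affinity from the bound to unbound sequence frequency ratio in Spec-seq.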

B1 was tested. Which binding signal did it give?
The binding signal was -8.29 lnKA.

Which binding signal does the source give for B2 here?
Its binding signal is -8.23 lnKA.

B3 was tested. Which binding signal did it give?
Its binding signal is -8.54 lnKA.

Which binding signal does the source give for B4 here?
Its binding signal is -8.65 lnKA.

How did the binding signal turn out when B5 was run?
The binding signal was -8.52 lnKA.

With B6 as the binder, how does the binding signal read?
Its binding signal is -8.46 lnKA.

B7 was tested. Which binding signal did it give?
The binding signal was -8.62 lnKA.

Which binding signal does the source give for B8 here?
Its binding signal is -8.7 lnKA.

Which binding signal does the source give for B9 here?
The binding signal was -8.59 lnKA.

How did the binding signal turn out when B10 was run?
The binding signal was -6.92 lnKA.

How did the binding signal turn out when B11 was run?
The binding signal was -8.51 lnKA.

How did the binding signal turn out when B12 was run?
Its binding signal is -8.67 lnKA.

For B13, which binding signal is on record?
The binding signal was -8.71 lnKA.

B14 was tested. Which binding signal did it give?
Its binding signal is -8.46 lnKA.

Which binding signal does the source give for B15 here?
Its binding signal is -8.56 lnKA.

For B16, which binding signal is on record?
The binding signal was -8.76 lnKA.

How did the binding signal turn out when B17 was run?
Its binding signal is -8.27 lnKA.

target: d-enCas12a (Acidaminococcus sp., UniProt U2UMQ6 1-1307, E174R;S542R;K548R;D908A;E993A;D1235A); test: as above; details: protein: recombinant

Which binding signal does the source give for B1 here?
Its binding signal is -3.31 lnKA.

For B2, which binding signal is on record?
Its binding signal is -5.82 lnKA.

Which binding signal does the source give for B3 here?
The binding signal was -5.79 lnKA.

With B4 as the binder, how does the binding signal read?
The binding signal was -5.63 lnKA.

B5 was tested. Which binding signal did it give?
Its binding signal is -4.5 lnKA.

How did the binding signal turn out when B6 was run?
The binding signal was -3.91 lnKA.

Which binding signal does the source give for B7 here?
Its binding signal is -5.84 lnKA.

B8 was tested. Which binding signal did it give?
Its binding signal is -5.87 lnKA.

How did the binding signal turn out when B9 was run?
Its binding signal is -5.9 lnKA.

B10 was tested. Which binding signal did it give?
Its binding signal is -3.29 lnKA.

For B11, which binding signal is on record?
The binding signal was -5.63 lnKA.

B12 was tested. Which binding signal did it give?
The binding signal was -4.44 lnKA.

For B13, which binding signal is on record?
The binding signal was -5.32 lnKA.

B14 was tested. Which binding signal did it give?
Its binding signal is -5.9 lnKA.

Which binding signal does the source give for B15 here?
Its binding signal is -5.57 lnKA.

B16 was tested. Which binding signal did it give?
The binding signal was -5.73 lnKA.

With B17 as the binder, how does the binding signal read?
Its binding signal is -4.66 lnKA.

target: d-enCas12a-Ultra (Acidaminococcus sp., UniProt U2UMQ6 1-1307, E174R;S542R;K548R;M537R;F870L;D908A;E993A;D1235A); test: as above; details: protein: recombinant

With B1 as the binder, how does the binding signal read?
Its binding signal is -0.79 lnKA.

B2 was tested. Which binding signal did it give?
The binding signal was -3.51 lnKA.

Which binding signal does the source give for B3 here?
Its binding signal is -3.39 lnKA.

B4 was tested. Which binding signal did it give?
Its binding signal is -3.01 lnKA.

How did the binding signal turn out when B5 was run?
Its binding signal is -1.29 lnKA.

Which binding signal does the source give for B6 here?
Its binding signal is -1.34 lnKA.

With B7 as the binder, how does the binding signal read?
Its binding signal is -3.41 lnKA.

With B8 as the binder, how does the binding signal read?
The binding signal was -3.36 lnKA.

B9 was tested. Which binding signal did it give?
Its binding signal is -3.33 lnKA.

Which binding signal does the source give for B10 here?
Its binding signal is -0.685 lnKA.

For B11, which binding signal is on record?
The binding signal was -3.15 lnKA.

Which binding signal does the source give for B12 here?
The binding signal was -1.74 lnKA.

For B13, which binding signal is on record?
The binding signal was -2.48 lnKA.

B14 was tested. Which binding signal did it give?
The binding signal was -3.29 lnKA.

Which binding signal does the source give for B15 here?
The binding signal was -2.93 lnKA.

Which binding signal does the source give for B16 here?
Its binding signal is -3.26 lnKA.

With B17 as the binder, how does the binding signal read?
The binding signal was -1.69 lnKA.
